This is one part of a sample in which hits are shown more often than they occur. The true hit rate is not given.
These sequences were tested on T1, Caupolican (Caup) homeodomain DNA-binding domain (assay: PBM E-score (8-mer, recovered from the published 9-mer minima) (E-score (dimensionless, -0.5 to 0.5)); Drosophila protein; higher = stronger relative binding preference, active = 0.31 or more).
T1 sequence: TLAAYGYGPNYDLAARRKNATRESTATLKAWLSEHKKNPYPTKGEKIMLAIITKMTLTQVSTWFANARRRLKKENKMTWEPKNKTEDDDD
Protocol: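 Protein binding microarray (PBM): in vitro transcribed/translated Caupolican (Caup) homeodomain DNA-binding domain (residues 214-303) applied at 100 nM to a universal 8-mer PBM array (Agilent AMADID 015681). The 8-mer enrichment score (E-score, range -0.5 to 0.5) was computed, and each 9-mer score is the minimum E-score of its two constituent 8-mers. The E-score is the same for a 9-mer and its reverse complement; 0.31 is the stated binding threshold.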

Sequence	PBM E-score
AGACAAGA	0.256 (inactive)
CAACAACC	0.238 (inactive)
CTGTCGTA	0.124 (inactive)
AACATGGT	0.37 (active)
AGTTGGAG	-0.129 (inactive)
ATAGATAT	0.169 (inactive)
TACAGAAA	0.17 (inactive)
CCTGTTCA	0.15 (inactive)
ACGTTCAT	0.101 (inactive)
CGTGAACC	-0.0185 (inactive)
CACATGTG	0.18 (inactive)
AGATGTCA	0.279 (inactive)
GAACAACA	0.292 (inactive)
ATCGTGTA	0.407 (active)
ACACCCGC	-0.0419 (inactive)
CCTTGTGC	0.0734 (inactive)
CGTGATAG	-0.0553 (inactive)
CAGGTACA	0.298 (inactive)
GGATCCCA	-0.0305 (inactive)
AACACAAA	0.207 (inactive)
ATCATGCA	0.103 (inactive)
ACGTGTTC	0.279 (inactive)
ACCTGTCT	0.144 (inactive)
GCACAACA	0.211 (inactive)

Sequence	PBM E-score
GCATGGAC	-0.00539 (inactive)
ACCATGAC	0.0507 (inactive)
ACCAACCC	-0.0241 (inactive)
CACACCGA	0.0554 (inactive)
TACGTGGA	-0.086 (inactive)
ACACATGG	0.167 (inactive)
AGAACACG	0.33 (active)
CTGCATGA	-0.0538 (inactive)
GCGGTACA	0.173 (inactive)
AGGTAACA	0.327 (active)
TCGTGTAA	0.363 (active)
GAAATAAA	0.0685 (inactive)
ATTGTTGA	0.279 (inactive)
AAATGTTG	0.201 (inactive)
AATACACG	0.343 (active)
ATGACAAC	0.375 (active)
AGATGATG	0.0748 (inactive)
ATACATTC	≥ 0.314 (active)
CGTCGTCA	-0.0203 (inactive)
GAACATCC	0.295 (inactive)
TACCTTGA	0.0541 (inactive)
ACTATCGG	-0.056 (inactive)
ACAAGTCT	0.296 (inactive)
AGAACAAG	0.329 (active)

Sequence	PBM E-score
AAAGTACA	0.276 (inactive)
ACAACAGC	0.214 (inactive)
GGATACCC	-0.15 (inactive)
GTAACAGA	0.211 (inactive)
TGCGCCCA	-0.134 (inactive)
ATTCATGG	-0.039 (inactive)
AGGAACAT	0.339 (active)
ATATACAT	0.367 (active)
AAACATAT	0.325 (active)
CGTATCAC	0.101 (inactive)
ATTACATC	0.374 (active)
CGAAGGTC	-0.156 (inactive)
CCCATGGA	0.021 (inactive)
CATACTGC	-0.0312 (inactive)
AGAGTCGG	-0.0944 (inactive)
CTGACAAA	0.132 (inactive)
TATGTTCA	0.324 (active)
CGACCGCA	-0.144 (inactive)
GTTCATGA	0.115 (inactive)
CATCTTAG	0.0142 (inactive)
GGTAGACA	0.117 (inactive)
CGCTTGAA	0.0019 (inactive)
ATCACATA	0.239 (inactive)
ACGTGGCG	-0.111 (inactive)

Sequence	PBM E-score
CATATCTC	0.0782 (inactive)
ACATGTAA	0.468 (active)
TTCACGAA	0.0673 (inactive)
CGAGAAGC	-0.0725 (inactive)
ACTAGATG	0.121 (inactive)
AACAACCT	0.243 (inactive)
GATCTACA	0.145 (inactive)
CACAACAC	0.265 (inactive)
AAGGTACC	-0.127 (inactive)
CCATGGTA	0.133 (inactive)
CAGCACGG	-0.0332 (inactive)
GATGGGGC	-0.192 (inactive)
CAAAGCGC	-0.207 (inactive)
GCAGAAGA	-0.113 (inactive)
ACAGAAGA	0.101 (inactive)
AGGCCCCC	-0.398 (inactive)
AACGAACA	0.305 (inactive)
ATGGTTGG	-0.0636 (inactive)
ACTACATG	0.428 (active)
AACTACGT	0.151 (inactive)
AGAACATC	0.235 (inactive)
GAATTACA	0.29 (inactive)
GATTGTCA	0.13 (inactive)
GTTACAGA	0.172 (inactive)

Sequence	PBM E-score
AACATCAA	≥ 0.316 (active)
GTTTACAA	0.343 (active)
AGGACAAG	0.254 (inactive)
ACATGCGT	0.346 (active)
GTGTAAGA	0.224 (inactive)
CGTCCGGC	-0.219 (inactive)
AAGTACGA	0.113 (inactive)
AATACAAA	0.284 (inactive)
ATCACATG	0.286 (inactive)
GTGACCGA	-0.0686 (inactive)
GTATGTCA	0.345 (active)
AGTGTAAG	0.215 (inactive)
ACACCACA	0.262 (inactive)
GAACACGC	0.254 (inactive)
GATGCCAA	-0.0306 (inactive)
TCAAGCAA	0.0149 (inactive)
TACACGGA	0.375 (active)
AGACCCCT	-0.143 (inactive)
ACCAGTTC	-0.0567 (inactive)
ATAGCCAT	0.0738 (inactive)
AGTGTACC	0.207 (inactive)
AACATCAG	0.231 (inactive)
CTAACGGA	-0.0298 (inactive)
GATTACTA	0.184 (inactive)

Sequence	PBM E-score
AGTGTATA	0.14 (inactive)
AAACAAAA	0.189 (inactive)
CGTGTAAA	0.377 (active)
ACCAGTGC	-0.019 (inactive)
ATCCCGAC	-0.0204 (inactive)
GGCTTGAA	-0.103 (inactive)
CAGAACAC	0.215 (inactive)
AAGTCAAA	0.0275 (inactive)
ATGTCGTG	0.316 (active)
CGTACATA	0.336 (active)
AAGTAGTC	0.159 (inactive)
AGCGGGGG	-0.28 (inactive)
CAGAACAG	0.0845 (inactive)
CATGAACA	0.32 (active)
CGTGTAGC	0.276 (inactive)
GGTCAACA	0.159 (inactive)
CGCTTGTC	0.272 (inactive)
CACACAAC	0.14 (inactive)
GCAACAAC	0.205 (inactive)
ACGTGTAC	0.367 (active)
ACGAACAG	0.137 (inactive)
ACGTAATC	0.155 (inactive)
AACATAAG	0.268 (inactive)
GAGAACAC	0.236 (inactive)

Sequence	PBM E-score
ATAACAGG	0.155 (inactive)
CCATGGCA	-0.0986 (inactive)
CTCACATA	0.149 (inactive)
AATCACTG	0.0918 (inactive)
AACAAGGA	0.302 (inactive)
CATGTAGA	0.391 (active)
CTTGTCCA	0.287 (inactive)
GCATGATA	0.159 (inactive)
GAGTTACA	0.215 (inactive)
AACTTACA	≥ 0.344 (active)
AGGCCCAG	-0.214 (inactive)
GTTACAAC	0.303 (inactive)
AGAGCCTA	-0.0924 (inactive)
TGATAACA	0.322 (active)
CAACTACA	0.287 (inactive)
ACATATTA	0.33 (active)
ATGTTAGA	0.329 (active)
GTGATGTA	≥ 0.383 (active)
GGATGTCA	0.311 (active)
AACAAGTA	0.33 (active)
AATGTTGT	0.368 (active)
GCATGCTA	0.0372 (inactive)
CAATAACA	0.238 (inactive)
TAAGGGGA	-0.0541 (inactive)

Sequence	PBM E-score
TAGTACAA	0.38 (active)
GCCGTATA	0.0675 (inactive)
TACAATGA	0.266 (inactive)
AACATCTG	0.22 (inactive)
AATTAACC	0.0386 (inactive)
CATCACGA	0.107 (inactive)
AGATGGTG	-0.0838 (inactive)
CAAAACGG	0.016 (inactive)
AATCATGA	0.164 (inactive)
GCATGAGC	-0.0712 (inactive)
ATCTTGTG	0.18 (inactive)
GCTTGTGA	-0.02 (inactive)
CCGGGAGC	-0.282 (inactive)
CATGTACC	0.416 (active)
CTATTAAC	0.178 (inactive)
AACACGTT	0.292 (inactive)
ATGACAAA	0.248 (inactive)
ATGTCGAA	0.291 (inactive)
AGCGGCGG	-0.225 (inactive)
CGTATAGC	-0.0127 (inactive)
CACTGCCC	-0.0974 (inactive)
CGTACTGC	-0.0592 (inactive)
GTCGGCCA	-0.0886 (inactive)
ATGTACTC	0.303 (inactive)

Sequence	PBM E-score
CATAGGTA	0.0694 (inactive)
TCATCGCA	0.065 (inactive)
CATGTGCA	0.119 (inactive)
CCCCTCGC	-0.261 (inactive)
CACGACCA	0.098 (inactive)
AGACCGGG	-0.179 (inactive)
GATACATA	0.321 (active)
AAACAATG	0.256 (inactive)
ATATAGCC	0.0657 (inactive)
CGACATCA	0.284 (inactive)
CACAAACC	-0.0236 (inactive)
CTGTGTTA	0.259 (inactive)
AAGGTGGA	-0.0864 (inactive)
ATGTATTA	0.373 (active)
CTTGTAAC	0.424 (active)
CAAGCTGA	0.031 (inactive)
GACATGGC	0.314 (active)
AGGTTACC	-0.0352 (inactive)
GAGAGCTC	-0.215 (inactive)
ATTTAGTC	0.0884 (inactive)
GAACATAA	0.282 (inactive)
ATGTAACC	0.275 (inactive)
CACATATA	0.251 (inactive)
TGACTGAA	-0.0626 (inactive)

Sequence	PBM E-score
AAGTATCC	-0.0551 (inactive)
CAATTGTA	0.193 (inactive)
CCATATGG	-0.073 (inactive)
AAAACATT	0.252 (inactive)
ATGTTGTA	0.431 (active)
ACTAGAAG	0.00911 (inactive)
AGGTGTTA	0.207 (inactive)
CTCGGACA	0.086 (inactive)
CCGAAATC	-0.0715 (inactive)
GAAGTACA	0.269 (inactive)
AACAACAG	0.243 (inactive)
AAGTCTGT	0.139 (inactive)
CTCATGTC	0.306 (inactive)
AACCAACT	0.143 (inactive)
CATGTTAC	0.42 (active)

Reference: the supplement of paper PMC3724861
